# From the supplement of paper PMC10037445
# The full ranking holds about 2,900 compounds; the median of “NF-kB SEAP reporter activity, fold change vs agonist alone” is about 0.99, and the highest 2% start at about 2.6. For the sample, the highest values were picked, then their nearest neighbours and some compounds at random.
# Assays:
# [1] = tested on: RAW-Dual; test: NF-kB SEAP reporter activity, fold change vs agonist alone; cytotoxicity flag (confluency mask): cytotoxic (confluency <70% of control); higher = enhanced NF-kB activity
# In short: (§1)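 Cytotoxic wells were those whose IncuCyte confluency was below 70% of agonist controls in both mask sets. The cells were RAW-Dual macrophages at 50,000 cells/well in DMEM on 384-well plates, dosed with 50 nL of library stock by pin tool, stimulated with a PRR agonist 1 h later, and kept at 37 °C, 5% CO2 for 20 hours. IRF and NF-κB reporter activity, as fold change over agonist-alone wells, came from supernatant read by QuantiLuc luminescence and QuantiBlue absorbance, respectively.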
# [2] = tested on: RAW-Dual; test: NF-kB SEAP reporter activity, fold change vs agonist alone; higher = enhanced NF-kB activity; conditions: cytotoxicity flag (confluency mask): not cytotoxic
# In short: as §1
# [3] = tested on: RAW-Dual; test: NF-kB SEAP reporter activity, fold change vs agonist alone; cytotoxicity flag (confluency mask): not cytotoxic; higher = enhanced NF-kB activity
# In short: as §1
# [4] = agonist: ODN 1826 (TLR9) 0.5 ug/mL
# [5] = agonist: Pam2CSK4 (TLR2/6) 0.1 ug/mL
# [6] = agonist: Pam3CSK4 (TLR2/1) 0.1 ug/mL
# [7] = library stock concentration (final ~1000-fold dilution): 10 mM, agonist: Imiquimod (TLR7) […]
# [8] = library stock concentration (final ~1000-fold dilution): 10 mM, agonist: MPLA (TLR4) […]
smiles,measurement,setting,value
Cc1ccc(NC(=O)Nc2cc(-c3ccccc3-c3nnn[nH]3)ccc2N(CC(C)C)CC(C)C)cc1 (library stock concentration (final ~1000-fold dilution): 10 mM),NF-kB SEAP reporter activity,[1]; agonist: LPS (TLR4) 0.1 ug/mL,1.16
same,NF-kB SEAP reporter activity,[1]; [4],0.54
same,NF-kB SEAP reporter activity,[1]; [5],0.207
same,NF-kB SEAP reporter activity,[1]; [6],0.333
COc1ccc(CC(N)C(=O)NC2C(CO)OC(n3cnc4c(N(C)C)ncnc43)C2O)cc1.Cl.Cl (stereo unspecified),NF-kB SEAP reporter activity,[2]; [7],0.438
same,NF-kB SEAP reporter activity,[2]; [8],1.12
COc1ccc(CC(N)C(=O)NC2C(CO)OC(n3cnc4c(N(C)C)ncnc43)C2O)cc1.Cl.Cl (stereo unspecified) (library stock concentration (final ~1000-fold dilution): 10 mM),NF-kB SEAP reporter activity,[3]; agonist: LPS (TLR4) 0.1 ug/mL,0.584
same,NF-kB SEAP reporter activity,[3]; [4],0.469
same,NF-kB SEAP reporter activity,[3]; [5],0.13
same,NF-kB SEAP reporter activity,[3]; [6],0.256
NC(=O)c1cnc2[nH]ccc2c1NC1C2CC3CC1CC(O)(C3)C2 (stereo unspecified),NF-kB SEAP reporter activity,[2]; [7],0.334
same,NF-kB SEAP reporter activity,[2]; [8],0.347
NC(=O)c1cnc2[nH]ccc2c1NC1C2CC3CC1CC(O)(C3)C2 (stereo unspecified) (library stock concentration (final ~1000-fold dilution): 10 mM),NF-kB SEAP reporter activity,[3]; agonist: LPS (TLR4) 0.1 ug/mL,0.305
same,NF-kB SEAP reporter activity,[3]; [4],0.398
same,NF-kB SEAP reporter activity,[3]; [5],0.242
same,NF-kB SEAP reporter activity,[3]; [6],0.31
CC(NC(=O)c1ccccc1N=Cc1c(O)ccc2ccccc12)c1ccccc1 (stereo unspecified) (library stock concentration (final ~1000-fold dilution): 10 mM),NF-kB SEAP reporter activity,[3]; agonist: LPS (TLR4) 0.1 ug/mL,5.11
same,NF-kB SEAP reporter activity,[3]; [4],1.72
same,NF-kB SEAP reporter activity,[3]; [5],0.843
same,NF-kB SEAP reporter activity,[3]; [6],1.53
CC(C(=O)Nc1cccc(N=Cc2c(O)ccc3ccccc23)c1)c1ccccc1 (stereo unspecified) (library stock concentration (final ~1000-fold dilution): 10 mM),NF-kB SEAP reporter activity,[3]; agonist: LPS (TLR4) 0.1 ug/mL,6.64
same,NF-kB SEAP reporter activity,[3]; [4],2.52
same,NF-kB SEAP reporter activity,[3]; [5],1.5
same,NF-kB SEAP reporter activity,[3]; [6],1.74
CC(NC(=O)c1ccccc1N=Cc1c(O)ccc2ccccc12)c1ccccc1 (stereo unspecified),NF-kB SEAP reporter activity,[2]; [7],1.56
same,NF-kB SEAP reporter activity,[2]; [8],2.25
CC(NC(=Nc1cccc2ncccc12)NC#N)c1ccccc1 (stereo unspecified),NF-kB SEAP reporter activity,[2]; [7],0.897
same,NF-kB SEAP reporter activity,[2]; [8],1.12
CC(NC(=O)CCc1nc2ccccc2c(=O)[nH]1)c1ccccc1 (stereo unspecified) (library stock concentration (final ~1000-fold dilution): 10 mM),NF-kB SEAP reporter activity,[3]; agonist: LPS (TLR4) 0.1 ug/mL,0.987
same,NF-kB SEAP reporter activity,[3]; [4],1.32
same,NF-kB SEAP reporter activity,[3]; [5],0.95
same,NF-kB SEAP reporter activity,[3]; [6],1.25
CC(C(=O)Nc1cccc(N=Cc2c(O)ccc3ccccc23)c1)c1ccccc1 (stereo unspecified),NF-kB SEAP reporter activity,[2]; [7],1.67
same,NF-kB SEAP reporter activity,[2]; [8],2.34
CC(NC(=O)CCc1nc2ccccc2c(=O)[nH]1)c1ccccc1 (stereo unspecified),NF-kB SEAP reporter activity,[2]; [7],1.03
same,NF-kB SEAP reporter activity,[2]; [8],1.03
CC(NC(=Nc1cccc2ncccc12)NC#N)c1ccccc1 (stereo unspecified) (library stock concentration (final ~1000-fold dilution): 10 mM),NF-kB SEAP reporter activity,[3]; agonist: LPS (TLR4) 0.1 ug/mL,1.34
same,NF-kB SEAP reporter activity,[3]; [4],1.07
same,NF-kB SEAP reporter activity,[3]; [5],1.13
same,NF-kB SEAP reporter activity,[3]; [6],1.29
CCN1CCN(Cc2ccc(-c3cc4c(NC(C)c5ccccc5)ncnc4[nH]3)cc2)CC1 (stereo unspecified),NF-kB SEAP reporter activity,[2]; [7],1.59
same,NF-kB SEAP reporter activity,[2]; [8],0.93
CCN1CCN(Cc2ccc(-c3cc4c(NC(C)c5ccccc5)ncnc4[nH]3)cc2)CC1 (stereo unspecified) (library stock concentration (final ~1000-fold dilution): 10 mM),NF-kB SEAP reporter activity,[3]; agonist: LPS (TLR4) 0.1 ug/mL,0.832
same,NF-kB SEAP reporter activity,[3]; [4],0.215
same,NF-kB SEAP reporter activity,[3]; [5],1.02
same,NF-kB SEAP reporter activity,[3]; [6],1.01
CN1CCC(c2c(O)cc(O)c3c(=O)cc(-c4ccccc4Cl)oc23)C(O)C1.Cl (stereo unspecified) (library stock concentration (final ~1000-fold dilution): 10 mM),NF-kB SEAP reporter activity,[3]; agonist: LPS (TLR4) 0.1 ug/mL,0.188
same,NF-kB SEAP reporter activity,[3]; [4],0.968
same,NF-kB SEAP reporter activity,[3]; [5],0.469
same,NF-kB SEAP reporter activity,[3]; [6],1.44
CN1CCC(c2c(O)cc(O)c3c(=O)cc(-c4ccccc4Cl)oc23)C(O)C1.Cl (stereo unspecified),NF-kB SEAP reporter activity,[2]; [7],1.64
same,NF-kB SEAP reporter activity,[2]; [8],1.49
CC1(N)CCN(c2cnc(-c3cccc(Cl)c3Cl)c(N)n2)CC1.Cl (library stock concentration (final ~1000-fold dilution): 10 mM),NF-kB SEAP reporter activity,[3]; agonist: LPS (TLR4) 0.1 ug/mL,1.2
same,NF-kB SEAP reporter activity,[3]; [4],0.647
same,NF-kB SEAP reporter activity,[3]; [5],0.778
same,NF-kB SEAP reporter activity,[3]; [6],0.701
CC1(N)CCN(c2cnc(-c3cccc(Cl)c3Cl)c(N)n2)CC1.Cl,NF-kB SEAP reporter activity,[2]; [7],1.11
same,NF-kB SEAP reporter activity,[2]; [8],1.18
Cl.NCCCCC(N)C(=O)O (stereo unspecified),NF-kB SEAP reporter activity,"[2]; library stock concentration (final ~1000-fold dilution): 10 mM water, agonist: Imiquimod (TLR7) […]",0.925
same,NF-kB SEAP reporter activity,"[2]; library stock concentration (final ~1000-fold dilution): 10 mM water, agonist: MPLA (TLR4) […]",1.06
Cl.NCCCCC(N)C(=O)O (stereo unspecified) (library stock concentration (final ~1000-fold dilution): 10 mM water),NF-kB SEAP reporter activity,[3]; agonist: LPS (TLR4) 0.1 ug/mL,1.04
same,NF-kB SEAP reporter activity,[3]; [4],1.11
same,NF-kB SEAP reporter activity,[3]; [5],1.21
same,NF-kB SEAP reporter activity,[3]; [6],1.17
CCOC(=O)C(CCc1ccccc1)NC(C)C(=O)N1CCCC1C(=O)O.O=C(O)/C=C\C(=O)O (stereo unspecified),NF-kB SEAP reporter activity,[2]; [7],0.942
same,NF-kB SEAP reporter activity,[2]; [8],1.06
CCOC(=O)C(CCc1ccccc1)NC(C)C(=O)N1CCCC1C(=O)O.O=C(O)/C=C\C(=O)O (stereo unspecified) (library stock concentration (final ~1000-fold dilution): 10 mM),NF-kB SEAP reporter activity,[3]; agonist: LPS (TLR4) 0.1 ug/mL,1.08
same,NF-kB SEAP reporter activity,[3]; [4],1.04
same,NF-kB SEAP reporter activity,[3]; [5],1.03
same,NF-kB SEAP reporter activity,[3]; [6],1.02
CC12CCC(O)CC1=CCC1C2CCC2(C)C(C(O)CC(O)(C(F)(F)F)C(F)(F)F)CCC12 (stereo unspecified),NF-kB SEAP reporter activity,[2]; [7],0.815
same,NF-kB SEAP reporter activity,[2]; [8],0.786
CC12CCC(O)CC1=CCC1C2CCC2(C)C(C(O)CC(O)(C(F)(F)F)C(F)(F)F)CCC12 (stereo unspecified) (library stock concentration (final ~1000-fold dilution): 10 mM),NF-kB SEAP reporter activity,[3]; agonist: LPS (TLR4) 0.1 ug/mL,0.54
same,NF-kB SEAP reporter activity,[3]; [4],0.663
same,NF-kB SEAP reporter activity,[3]; [5],0.739
same,NF-kB SEAP reporter activity,[3]; [6],0.489
